High-throughput results from PubChem.
Only some compounds are listed: those with a hit (about 12% of all), similar ones and a draw of the others.
Cl transport mod: modulates chloride dependent transport by human KCC2 | AID 1456 | hit rate 2.2% among 190,000 | B-score of Tl+ flux slope (higher = more flux/activation; lower = inhibition) at 10 µM | KCC2 cells, thallium flux FluoZin-2 fluorescence | Q9H2X9;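 active means thallium flux slope and its plate-corrected score both differing from the plate sample mean at a set confidence after two filtering rounds, in either direction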;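 further: slope of fluorescence scaled to starting intensity during 10 to 20 s after thallium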
Target sequence (Q9H2X9 whole entry, looked up): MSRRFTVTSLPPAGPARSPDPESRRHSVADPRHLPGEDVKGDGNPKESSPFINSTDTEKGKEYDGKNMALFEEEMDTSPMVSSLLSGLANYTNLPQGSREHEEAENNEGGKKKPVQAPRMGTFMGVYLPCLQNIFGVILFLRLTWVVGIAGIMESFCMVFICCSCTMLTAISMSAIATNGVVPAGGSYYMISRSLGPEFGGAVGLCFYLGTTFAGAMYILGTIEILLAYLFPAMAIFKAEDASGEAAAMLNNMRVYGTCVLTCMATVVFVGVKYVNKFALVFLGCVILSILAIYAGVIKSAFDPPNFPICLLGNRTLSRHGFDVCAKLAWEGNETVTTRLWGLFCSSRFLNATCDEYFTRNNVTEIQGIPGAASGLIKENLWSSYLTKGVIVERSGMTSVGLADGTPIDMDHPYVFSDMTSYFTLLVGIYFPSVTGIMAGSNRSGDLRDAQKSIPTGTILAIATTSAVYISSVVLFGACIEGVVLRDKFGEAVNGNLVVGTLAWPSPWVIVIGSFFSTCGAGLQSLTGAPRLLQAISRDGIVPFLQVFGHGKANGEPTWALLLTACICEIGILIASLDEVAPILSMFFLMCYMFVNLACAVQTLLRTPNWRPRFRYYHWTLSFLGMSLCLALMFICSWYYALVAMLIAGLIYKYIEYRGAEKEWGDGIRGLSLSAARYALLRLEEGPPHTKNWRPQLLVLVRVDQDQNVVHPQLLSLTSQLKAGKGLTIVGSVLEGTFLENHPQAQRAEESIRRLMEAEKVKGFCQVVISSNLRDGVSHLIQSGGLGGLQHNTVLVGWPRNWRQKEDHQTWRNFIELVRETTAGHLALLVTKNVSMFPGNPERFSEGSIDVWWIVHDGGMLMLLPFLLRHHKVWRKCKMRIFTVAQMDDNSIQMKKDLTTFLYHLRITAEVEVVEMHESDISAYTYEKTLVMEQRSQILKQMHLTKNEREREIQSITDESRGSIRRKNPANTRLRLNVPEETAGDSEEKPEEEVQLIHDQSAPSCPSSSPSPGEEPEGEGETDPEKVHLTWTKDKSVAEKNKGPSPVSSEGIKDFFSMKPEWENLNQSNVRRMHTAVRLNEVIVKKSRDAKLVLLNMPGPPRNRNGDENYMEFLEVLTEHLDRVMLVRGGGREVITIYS
L major viab: Leishmania major promastigote growth inhibition; Leishmania major promastigotes, resazurin fluorescence viability; hit rate 9% among 200,000; inhibition, % at 10 µM; in the data active means inhibition above about 50%;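 further: promastigotes grown with compound for 44 hours at 28 °C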
ROMK primary: modulators of human ROMK potassium channel; P48048; Tet-inducible ROMK, thallium flux fluorescence; actives lie on both sides; B-score at 10 µM; hit rate 2% among 130,000; AID 1918;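 active means signal ratio slope over the read window, or its plate-corrected B-score, at least 3 SD from the plate mean, either direction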;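 further: B-score of the F/F0 ratio slope over 7 to 12 s after thallium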
INS promoter inh: TRM-6 insulin promoter activity inhibition; TRM-6 cells (human fetal islet line), insulin promoter-eGFP reporter, imaging; reporter expression induced with tamoxifen; inhibition, % at 2 µM; hit rate 0.9% among 130,000;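 active means inhibition above the mean plus 3 SD, with well images judged a real hit on visual review, cut at about 60% in these data, passing the limit was not always enough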
Insulin prom up: MIN6 insulin promoter up-regulation. hit rate 0.3% among 190,000. z-score at 5 µM. MIN6 insulin promoter-GFP reporter, high-content imaging; stronger effect = higher value;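 active means z-score above 3 at 5 µM with at least 500 cells counted in the well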
WT yeast gro inh: growth inhibition of WT yeast, mitochondrial fusion screen. mitochondrial fusion phenotypic screen, WT strain. inhibition, % at 10 µM. hit rate 2.1% among 190,000. AID 1362; in the data active means inhibition above about 58%; tested in S. cerevisiae
* marks the source's active call; other numbers are inactive results.

For COc1ccc2[nH]cc(C(=O)CN3CCCC(C)C3)c2c1 (stereo not given) the results were L major viab -4, INS promoter inh -34, Insulin prom up -0.54 and WT yeast gro inh -15.
For O=S(=O)(c1cccc(-c2nnc(SCc3nc4ccccc4s3)o2)c1)N1CCOCC1 the results were Cl transport mod -0.89, L major viab 5, INS promoter inh -71, Insulin prom up 1.1 and WT yeast gro inh 15.
O=C(NCCc1c[nH]c2ccccc12)C(=O)NCC1OCCN1S(=O)(=O)c1ccccc1 (stereo not given) was read as Cl transport mod -0.76, L major viab 70*, ROMK primary -0.61, INS promoter inh -86, Insulin prom up -0.7 and WT yeast gro inh -3.
Screening Cc1cccc(N2CCN(C(c3cccs3)c3nnnn3C(C)(C)C)CC2)c1C (stereo not given) returned L major viab 76*, ROMK primary 0.056, Insulin prom up -0.28 and WT yeast gro inh 47.
For COc1ccc(CNC(=O)C2(c3ccc(Cl)cc3)CC2)cc1 the results were Cl transport mod -0.54, L major viab 4, ROMK primary 0.29, INS promoter inh 75*, Insulin prom up 0.42 and WT yeast gro inh 3.
Cc1c(-n2c(SCC(=O)NC(C)C)nc3ccccc3c2=O)c(=O)n(-c2ccccc2)n1C was read as Cl transport mod -0.0089, L major viab -3, ROMK primary 0.054, Insulin prom up -0.87 and WT yeast gro inh -21.
`Cc1ccc(C(=O)Nc2ccccc2SCC2CSc3nc4ccccc4c(=O)n32)cc1` (stereo not given) gave Cl transport mod -1.7, L major viab 50*, INS promoter inh 2 and WT yeast gro inh -11.
`Cc1nc(C(=O)N(C)C)nn1-c1cc(Cl)cc(Cl)c1` gave Cl transport mod 0.011, L major viab -3, INS promoter inh 43, Insulin prom up 0.85 and WT yeast gro inh -12.
Screening CCOC(=O)N1CCc2c(sc(NC(=O)c3ccc(S(=O)(=O)N4CCCC4)cc3)c2C#N)C1 returned Cl transport mod -0.043, L major viab 57*, Insulin prom up 0.12 and WT yeast gro inh 7.
`COc1ccc2[nH]c(C(=O)O)c(NC(=O)c3ccccc3[N+](=O)[O-])c2c1` gave Cl transport mod 0.34 and Insulin prom up 0.56.
Clc1ccccc1OCCCCn1ccnc1 was read as Cl transport mod -0.72, L major viab 100*, ROMK primary -0.36, INS promoter inh 32, Insulin prom up 0.25 and WT yeast gro inh 6.
`Cc1ccc2c(c1)N(CC(=O)Nc1ccc3c(c1)OCCO3)C(=O)CO2` gave Cl transport mod 1.1, L major viab -10, INS promoter inh 0, Insulin prom up 0.26 and WT yeast gro inh -11.
CCCc1nc(SC2CCCC2)c2c(=O)n(C)c(=O)n(C)c2n1 was read as Cl transport mod -0.48, L major viab 4, Insulin prom up 0.33 and WT yeast gro inh 54.
Screening CC1=Nc2ccccc2N=C(NC(=O)c2ccccc2)C1c1ccccc1 (stereo not given) returned Cl transport mod -0.42, L major viab 54*, ROMK primary 0.38, Insulin prom up 0.18 and WT yeast gro inh 12.
CN1CCN(C(CNS(=O)(=O)c2ccc(F)cc2)c2cccnc2)CC1 (stereo not given) was read as Cl transport mod 0.32, L major viab -5, INS promoter inh 17, Insulin prom up -0.08 and WT yeast gro inh -6.
CCOC(=O)c1c(N)sc(-c2ccccc2)c1C was read as Cl transport mod 0.5, L major viab -4, ROMK primary 0.35, INS promoter inh 0 and WT yeast gro inh 12.
For Cc1c(NC(=S)NC(=O)c2sc3ccccc3c2Cl)cccc1C(=O)O the results were Cl transport mod -2.7, L major viab -4, ROMK primary 1.4, Insulin prom up 0.1 and WT yeast gro inh -3.
Screening COc1cccc(C(=O)Oc2ccc3c(C)cc(=O)oc3c2C(C)=O)c1 returned Cl transport mod 0.63, L major viab -9, ROMK primary -0.034, INS promoter inh 38, Insulin prom up 0.22 and WT yeast gro inh 9.
CCOCCN1CCN(c2c(C)c(C)nc3cc(-c4cc(OC)cc(OC)c4)nn23)CC1 was read as Cl transport mod -0.001, L major viab 83*, ROMK primary -0.43, INS promoter inh -30 and WT yeast gro inh -5.
`COc1ccccc1N1CCN(Cc2c[nH]c3ccccc23)CC1` gave Cl transport mod 0.12 and Insulin prom up -0.3.
